The campaign covered roughly 6,200 compounds. About 2,900 (47%) were called active. The set was probably picked from earlier hits. This is one part of the list. Values without a mark were called inactive. No stated cut-off is given here; in the data, active means inhibition above about 50%; inactive means the rest.
test: Mycobacterium tuberculosis growth inhibition, primary screen (AID 1259343); conditions: inhibition: at 10 µM, stronger effect = higher value; outcome: 10 uM

Compound	inhibition
Oc1ccc(Br)cc1C=Nn1cc(-c2ccccc2)[nH]c1=S	25.5%
COc1ccc(NC(=O)C(C)CS(=O)(=O)c2ccc(Br)cc2)cc1F (configuration not stated)	61.1% (active)
Oc1c(C(c2ccc(C(F)(F)F)cc2)N2CCOCC2)ccc2cccnc12 (configuration not stated)	104% (active)
Clc1cccc(-n2ncc3c(N4CCNCC4)nc(Cc4ccccc4)nc32)c1	65.1% (active)
Cc1nn(-c2ccccc2)c(N)c1N=Nc1cccc(Cl)c1	56% (active)
Cc1cc(=O)[nH]c(-n2nc(C)cc2NC(=O)c2ccc3ccccc3c2)n1	94.6% (active)
Cc1cc(C)nc(SCc2cc(=O)n3[nH]c(C)c(-c4ccccc4)c3n2)n1	100% (active)
O=c1[nH]c(=S)[nH]c2sccc12	-6.61%
COc1ccccc1-n1cc(-c2ccnc(N(C)Cc3cccc(C)n3)n2)cn1	29.4%
O=C(CC1CCS(=O)(=O)C1)Nc1ccc(F)c(-n2cccc2)c1 (configuration not stated)	58.4% (active)
C=CCOc1ccc(S(=O)(=O)c2ccc(O)cc2)cc1	24.3%
Nc1cc(S(=O)(=O)Nc2ccc(Cl)cc2)ccc1Cl	89.1% (active)
COc1ccc(-n2cc(-c3ccccc3)c3c(NCC(OC)OC)ncnc32)cc1	19.7%
CN(c1ccccc1)c1nc2ccsc2c(=O)s1	58.2% (active)
COc1cncc(-c2ccc(NC(C)=O)cc2)c1	85% (active)
COc1cccc(OCCN2CCN(c3ncnc4sc5c(c34)CCCC5)CC2)c1	36.6%
COc1cc(C=NN=c2sc3ccccc3n2C)cc(Br)c1O	10.7%
Nc1ccc2c(c1)-c1ccccc1C2	-7.01%
CC(NC(=O)CN(C)CC(=O)Nc1ccc(Cl)c(Cl)c1)c1ccco1 (configuration not stated)	86.6% (active)
O=C(NC1CCCCC1)c1c(O)nc2ccccn2c1=O	42.4%
CCOC(=O)CCc1c(C)c2ccc(OCc3ccc(C(=O)OC)cc3)c(C)c2oc1=O	36.8%
CC(C)c1cc(-n2ccnc2)n2ncc(-c3ccccc3)c2n1	inactive
Cc1c(-c2ccccc2)[nH]c2c(CNc3nccc(N)n3)cc(Cl)cc12	25.5%
CCc1c(C)nc(-n2nc(C)cc2NC(=O)c2ccc(C)c(C)c2)[nH]c1=O	42.5%
c1ccc2c(c1)CCN(c1ncnc3c1oc1ccccc13)C2	19.2%
Cc1cc(Cl)ccc1NS(=O)(=O)c1ccc(F)c(F)c1F	23.8%
CCCCc1nc2sc3c(NCCN4CCOCC4)ncnc3c2c2c1COC(C)(C)C2	71.5% (active)
